Screening results (PubChem BioAssay)
miR-122 inh: raises miR-122 sensor activity in Huh7 cells; Huh7 psiCHECK-miR122 Renilla luciferase sensor, 48 h; activation, % at 12.5 µM; AID 623901; actives 0.14% (n = 340,000);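 active means mean activation of 30% or more, with every replicate also reaching 30%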;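 further: 0% = median of neutral control wells and 100% = median of positive control wells; higher luciferase signal means stronger suppression of miR-122 activity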
* hit, by the source's call. The full list was thinned out, with hits kept by preference.

What do the screens show for `COc1ccc(S(=O)(=O)N(C)C[C@@H]2Oc3cc(-c4ccccc4OC)ccc3S(=O)(=O)N([C@H](C)CO)C[C@H]2C)cc1`?
miR-122 inh: -0.2

How did C[C@@H]1CN([C@@H](C)CO)S(=O)(=O)c2ccc(Br)cc2O[C@H]1CN(C)S(=O)(=O)c1cccc(F)c1 do in these assays?
miR-122 inh: -1.1

Results for C[C@@H](O)C#Cc1cnc2c(c1)C(=O)N([C@@H](C)CO)C[C@H](C)[C@H](CN(C)C(=O)CN(C)C)O2 ?
miR-122 inh: 1.6

How did CCCN(C)C[C@H]1Oc2cc(C#CC3CC3)ccc2S(=O)(=O)N([C@H](C)CO)C[C@H]1C do in these assays?
miR-122 inh: -33.9

How did C[C@H]1CN([C@@H](C)CO)C(=O)c2cc(Br)cnc2O[C@@H]1CN(C)Cc1cccc(F)c1 do in these assays?
miR-122 inh: -0.1

What do the screens show for `C[C@H]1CN([C@@H](C)CO)C(=O)c2cc(-c3ccncc3)cnc2O[C@@H]1CN(C)C(=O)Cc1ccccn1`?
miR-122 inh: -1.9

Results for CC(C)CC#Cc1cnc2c(c1)C(=O)N([C@@H](C)CO)C[C@@H](C)[C@@H](CN(C)C(=O)Nc1cccc(F)c1)O2 ?
miR-122 inh: 0.3

How did COc1ccc(C#Cc2ccc3c(c2)O[C@@H](CN(C)C(=O)NC2CCCCC2)[C@H](C)CN([C@@H](C)CO)S3(=O)=O)cc1 do in these assays?
miR-122 inh: -16.6

Results for COc1ccc(S(=O)(=O)Nc2cc(C)cc(C)n2)c2ccccc12 ?
miR-122 inh: 30.9*

How did C/C=C/c1ccc2c(c1)O[C@@H](CN(C)C(=O)Cc1ccccn1)[C@@H](C)CN([C@@H](C)CO)S2(=O)=O do in these assays?
miR-122 inh: 0.2

Results for C[C@@H]1CN([C@H](C)CO)S(=O)(=O)c2ccc(C#Cc3ccccc3)cc2O[C@@H]1CN(C)S(=O)(=O)c1ccccc1F ?
miR-122 inh: -34.8

Results for Cc1noc(C)c1NC(=O)N(C)C[C@@H]1Oc2ncc(C#Cc3ccc(C(F)(F)F)cc3)cc2C(=O)N([C@H](C)CO)C[C@@H]1C ?
miR-122 inh: 5.2

Results for COc1ccc(NS(=O)(=O)c2cc(NS(=O)(=O)c3cccs3)ccc2C)cc1 ?
miR-122 inh: -94.2

Results for COc1ccc(S(=O)(=O)N(C)C[C@@H]2Oc3cc(-c4cccc(F)c4)ccc3S(=O)(=O)N([C@@H](C)CO)C[C@H]2C)cc1 ?
miR-122 inh: 39.7*

What do the screens show for `CCCC#Cc1ccc2c(c1)O[C@H](CN(C)C(=O)c1cccnc1)[C@H](C)CN([C@H](C)CO)S2(=O)=O`?
miR-122 inh: 11.3

How did C[C@@H]1CN([C@@H](C)CO)S(=O)(=O)c2ccc(C#Cc3ccccc3)cc2O[C@H]1CN(C)C(=O)Nc1ccccc1 do in these assays?
miR-122 inh: -0.1

Results for CC(=O)Nc1ccc2c(c1)C(=O)N(C)[C@@H]1CC[C@@H](CC(=O)NCc3ccc(Cl)cc3)O[C@H]1CO2 ?
miR-122 inh: 67.5*

What do the screens show for `COc1ccc(C#Cc2ccc3c(c2)O[C@H](CN(C)C(=O)CN2CCOCC2)[C@@H](C)CN([C@@H](C)CO)S3(=O)=O)cc1`?
miR-122 inh: 42.8*

What do the screens show for `C[C@H](CO)N1C[C@H](C)[C@@H](CN(C)C(=O)c2cccc(F)c2)Oc2ncc(-c3cccc(F)c3)cc2C1=O`?
miR-122 inh: 2.4

How did CCc1nnc(SCC(=O)Nc2ccc(N3CCOCC3)cc2)o1 do in these assays?
miR-122 inh: 31.6*

What do the screens show for `C[C@@H]1CN([C@@H](C)CO)C(=O)c2cc(-c3ccncc3)cnc2O[C@H]1CN(C)C(=O)c1ccccc1F`?
miR-122 inh: 1.4

What do the screens show for `COc1ccccc1CNC(=O)C[C@H]1CC[C@H]2[C@@H](COc3ccc(NS(=O)(=O)c4ccc(C)cc4)cc3C(=O)N2C)O1`?
miR-122 inh: -806.7

What do the screens show for `COCC#Cc1cnc2c(c1)C(=O)N([C@@H](C)CO)C[C@H](C)[C@H](CN(C)C(=O)Cc1ccccc1)O2`?
miR-122 inh: -0.1

What do the screens show for `CCCC#Cc1ccc2c(c1)O[C@@H](CN(C)C(=O)NCCC)[C@H](C)CN([C@@H](C)CO)S2(=O)=O`?
miR-122 inh: -2.6

Results for C[C@@H]1CN([C@@H](C)CO)S(=O)(=O)c2ccc(C#Cc3cccnc3)cc2O[C@H]1CN(C)CC1CCOCC1 ?
miR-122 inh: -9.5

Results for COc1ccc(OC)c(Nc2nc(N)nc(CCl)n2)c1 ?
miR-122 inh: 31.8*

What do the screens show for `C[C@H](CO)N1C[C@H](C)[C@H](CN(C)C(=O)C2CCCCC2)Oc2ncc(-c3ccccc3F)cc2C1=O`?
miR-122 inh: -1.0

What do the screens show for `COC(=O)c1ccc(NS(=O)(=O)c2cc(C)ccc2OC)cc1`?
miR-122 inh: -149.8

Results for C[C@H]1CN([C@@H](C)CO)C(=O)c2cc(-c3cccc(C#N)c3)cnc2O[C@@H]1CN(C)C ?
miR-122 inh: -0.5

What do the screens show for `C[C@H](CO)N1C[C@H](C)[C@H](CN(C)Cc2ccccc2)Oc2ncc(-c3cncnc3)cc2C1=O`?
miR-122 inh: -0.1

What do the screens show for `C[C@H]1CN([C@@H](C)CO)C(=O)c2cccc(NC(=O)c3ccncc3)c2O[C@@H]1CN(C)Cc1ccc(C(F)(F)F)cc1`?
miR-122 inh: -107.5

What do the screens show for `CCC(=O)Nc1ccc2c(c1)C(=O)N(C)C[C@H](OC)[C@H](C)CN(C(C)=O)[C@H](C)CO2`?
miR-122 inh: 1.6

Results for COc1ccc(NC(=O)Nc2ccc3c(c2)C(=O)N([C@@H](C)CO)C[C@H](C)[C@H](CN(C)Cc2ccc(C(F)(F)F)cc2)O3)cc1 ?
miR-122 inh: -149.5

What do the screens show for `CN1C(=O)c2cc(NC(=O)C3CC3)ccc2OC[C@H]2O[C@H](CC(=O)NCc3cccc(F)c3)CC[C@H]21`?
miR-122 inh: -116.7

What do the screens show for `Cc1cccc(C)c1NC(=O)CSCC(=O)c1ccc(O)c(O)c1`?
miR-122 inh: 35.5*

How did CCCNC(=O)N(C)C[C@@H]1Oc2ncc(/C=C/c3ccccc3)cc2C(=O)N([C@H](C)CO)C[C@@H]1C do in these assays?
miR-122 inh: 5.0

Results for CC(C)c1ccc(NC(=O)C[C@H]2CC[C@H]3[C@@H](COc4ccc(NC(=O)Nc5ccc(F)c(F)c5)cc4C(=O)N3C)O2)cc1 ?
miR-122 inh: 45.0*

How did Cc1ccc(-c2ccc3c(c2)O[C@H](CN(C)Cc2cccc(C(=O)O)c2)[C@H](C)CN([C@H](C)CO)S3(=O)=O)cc1 do in these assays?
miR-122 inh: -16.1

What do the screens show for `Cc1noc(C)c1NC(=O)N(C)C[C@@H]1Oc2ncc(C#CC3CCCCC3)cc2C(=O)N([C@@H](C)CO)C[C@H]1C`?
miR-122 inh: 1.7

Results for CO[C@@H]1CN(C)C(=O)c2ccc(NS(=O)(=O)c3ccc(C)cc3)cc2OC[C@@H](C)N(C)C[C@@H]1C ?
miR-122 inh: -4.0

How did COc1ccccc1-c1cnc2c(c1)C(=O)N([C@H](C)CO)C[C@@H](C)[C@@H](CN(C)C(=O)CN(C)C)O2 do in these assays?
miR-122 inh: 7.8

How did C/C=C/c1ccc2c(c1)O[C@H](CN(C)C(=O)Cc1cccnc1)[C@H](C)CN([C@H](C)CO)S2(=O)=O do in these assays?
miR-122 inh: 42.6*

What do the screens show for `CC(C)C#Cc1cnc2c(c1)C(=O)N([C@H](C)CO)C[C@H](C)[C@H](CN(C)C(=O)CC1CC1)O2`?
miR-122 inh: -1.7
